FLuc modulator = inhibits or activates purified firefly luciferase, miR-21 counter-screen; P08659; purified FLuc, Km substrates, luminescence inhibition; Potency, µM (titrated, usually from 57.5 µM), actives largely listed as inhibitors; 6.9% of 360,000 active; AID 588342; note: nearly all actives have a fitted effect of over 55% in size
Target sequence (P08659 whole entry, looked up): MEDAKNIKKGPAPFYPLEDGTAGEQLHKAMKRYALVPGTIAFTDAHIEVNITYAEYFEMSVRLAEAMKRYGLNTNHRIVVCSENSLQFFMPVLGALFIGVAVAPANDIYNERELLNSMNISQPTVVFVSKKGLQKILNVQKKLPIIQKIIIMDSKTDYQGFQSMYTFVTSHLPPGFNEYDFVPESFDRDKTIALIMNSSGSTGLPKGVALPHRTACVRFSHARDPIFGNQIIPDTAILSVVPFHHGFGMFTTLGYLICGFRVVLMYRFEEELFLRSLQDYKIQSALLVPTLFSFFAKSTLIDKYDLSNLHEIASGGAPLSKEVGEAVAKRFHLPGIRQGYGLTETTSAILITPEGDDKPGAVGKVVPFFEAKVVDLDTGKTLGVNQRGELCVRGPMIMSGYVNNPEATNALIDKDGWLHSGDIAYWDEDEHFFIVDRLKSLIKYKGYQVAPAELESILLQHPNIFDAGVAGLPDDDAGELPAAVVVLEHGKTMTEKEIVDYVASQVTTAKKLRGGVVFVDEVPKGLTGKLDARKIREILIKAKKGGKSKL
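Biochemical qHTS of compounds, final roughly 60 µM downward over six points, against 10 nM purified firefly luciferase using Km concentrations of substrates (10 uM D-luciferin, 10 uM ATP) in Tris acetate pH 7.5 buffer; luminescence output.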
SMN2 splice enh = SMN2 splice variant enhancement. HEK293 SMN2-luciferase splicing reporter, luminescence, 30-36 h. Potency, µM (doses to about 46.1 µM), actives largely listed as activators. 2.8% of 210,000 active. AID 1458; note: nearly all actives have a fitted effect of over 55% in size
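HEK293 cells carry an SMN2 […]–luciferase reporter in which exon 7 inclusion puts luciferase in frame. Cells were plated 10-12 h before compound addition, then incubated 30-36 h at 37C. ONE-Glo luminescence was read; sodium butyrate at 4.5 mM final served as control.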
p53 reactivator = restores transcriptional activity of mutant p53. H1299 p53-A138V BP100-luciferase reporter, luminescence, 24 h. Potency, µM (highest dose often 92.2 µM), most hits filed as activators. 0.063% of 320,000 active. AID 504706; note: nearly all actives have a fitted effect of over 45% in size
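H1299 (p53-null), stable ts p53-A138V + BP100-Luc; 1000 cells/well, Opti-MEM/10% FBS; cpd 4 pt, 1:5; 24 h, 37 deg C, 5% CO2; detection reagent 10 min RT; luminescence.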
ELG1 genotoxic = induces genotoxicity in HEK293T cells with luciferase-tagged ELG1; HEK293T ELG1-luciferase reporter, luminescence, 16 h; 1.3% of 330,000 active; AID 504466; Potency, µM (top dose mostly 46 µM), most hits filed as activators; note: nearly all actives have a fitted effect of over 60% in size
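DMSO vehicle served as control against compound-treated ELG1-luciferase HEK293T cells; exposure lasted 16 hr at 37 °C and 5% CO2, followed by ONE-Glo luminescence detection after 30 min.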
NPC1 prom act = activators of NPC1 promoter | Huh7 NPC1 promoter luciferase reporter, 24 h | Potency, µM (highest dose often 9.22 µM), most hits filed as activators | 2.4% of 320,000 active | AID 485313; note: nearly all actives have a fitted effect of over 60% in size
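Stably transfected Huh7 (NPC1 promoter→luciferase), 1500 cells/well in Opti-MEM + 10% FBS, 2 h settle, then compound 24 h at 37 °C. Luminescence after 10 min with Amplite reagent.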
Rab9 prom act = Rab9 promoter activation. Huh7 Rab9 promoter-luciferase reporter, luminescence, 24 h. 2.8% of 320,000 active. Potency, µM (doses to about 9.22 µM), actives largely listed as activators; note: nearly all actives have a fitted effect of over 60% in size
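Cell-based reporter: Huh7 stable for Rab9 promoter-driven luciferase, plated in reduced-serum medium with 10% FBS at 1500 cells/well, compound-treated 24 h at 37 °C, luminescence read after 10 min reagent.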
Numbers stand for hits; . = inactive; ? = inconclusive; / = no result shown; [ ] = remark or other dose. Hits are enriched below; roughly 7.3% of the tested compounds scored in any of these assays. Calls come from the whole dose curve; as a rule, active = well fitted curve in the direction sought with a large enough effect; inconclusive = small, poorly fitted or top-dose-only effect, or another doubt; inactive = no such curve, though single readings can be large; an effect the other way counts as inactive or inconclusive.

SMILES | FLuc modulator | SMN2 splice enh | p53 reactivator | ELG1 genotoxic | NPC1 prom act | Rab9 prom act
CC1CC(C)CN(S(=O)(=O)c2ccc3c(c2)oc(=O)n3CC(=O)NCCCOC(C)C)C1 (configuration not stated) | . | / | . | . | . | .
Cc1ccc(-c2ccc(CCC(=O)O)n2-c2ccc(C(C)C)cc2)cc1 | ? | . | / | / | / | /
Cc1ccc(NC(=S)c2ccc3ccccc3n2)c(C)c1 | 11µM | / | ? | ? | 1.1µM | 1.6µM
CC(=O)Nc1cccc(/C(C)=N/NC(=O)c2cccs2)c1 | 19µM | ? | . | ? | . | .
O=c1cc(-c2ccsc2)oc2ccccc12 | / | / | . | ? | / | /
Cc1ccc(NC(=O)c2ccccc2Cl)c(Cl)c1 | 19µM | . | . | . | . | ?
Cc1ccsc1/C=N/NC(=O)c1ccc(-n2cccc2)cc1 | . | / | . | . | . | ?
CC1CCN(C(=O)c2cc(-c3ccc4c(c3)OCO4)on2)CC1 | 2.69µM | / | ? | 2.91µM | 0.631µM | 1.12µM
CCOC1=C/C(=C/c2c(N)n3nc(-c4ccccc4)sc3nc2=O)C=CC1=O | ? | . | . | . | . | .
Cc1cc(C(=O)N/N=C/c2cc(Cl)cc([N+](=O)[O-])c2O)n[nH]1 | 27µM | / | . | . | . | .
CC(=O)Nc1nc2ccc(NC(=O)c3ccco3)cc2s1 | ? | . | . | ? | . | ?
Cc1ccc(S(=O)(=O)NCCc2csc3nc(-c4ccccc4C)nn23)cc1 | . | / | / | / | / | /
CC(C)(C)c1cc(Br)c(O)c(CN(Cc2cc(C(C)(C)C)cc(Br)c2O)C2CCCCC2)c1 | / | .[9.22 µM] | / | / | / | /
Cc1ccc(N=Cc2ccc(N(C)C)cc2)cc1 | ? | . | . | . | . | .
COc1ccc(NC(=O)/C(C#N)=C/c2ccc(Br)o2)cc1 | . | ? | . | . | . | .
Cc1ccc(N2CC(NC(=O)C(=O)c3c[nH]c4ccccc34)CC2=O)cc1 (configuration not stated) | . | / | / | / | / | /
COc1ccccc1Nc1nc(-c2cccnc2)cs1 | 13.5µM | / | / | . | ? | ?
CCCNC(=O)COC(=O)c1ccccc1OCC(=O)Nc1ccc(Br)cc1 | . | . | . | . | . | .
O=C(NNc1nc2ccccc2o1)c1ccccc1 | 2.7µM | / | . | . | ? | 0.79µM
C=CCn1cccc(C(=O)Nc2cc(OC)c(OC)c(OC)c2)c1=O | . | . | . | . | . | .
CCOC(=O)c1csc(NC(=O)C2=COCCO2)n1 | 15µM | / | . | 9.2µM | 2.5µM | 2.8µM
CCc1ccc(C(=O)c2cn(Cc3ccc(F)cc3)c3cc(OC)c(OC)cc3c2=O)cc1 | . | . | / | / | / | /
COC(=O)c1cc2sc(C)cc2n1CC(=O)Nc1ccc(C)cc1Cl | . | . | / | / | / | /
O=C(NCCc1cccs1)c1ccc(Cn2c(SCc3ccc(F)cc3)nc3cccnc32)cc1 | 2.1µM | . | / | / | / | /
O=C(COC(=O)c1ccccc1Br)NCCc1ccc(F)cc1 | . | . | . | . | . | .
SMILES | FLuc modulator | SMN2 splice enh | p53 reactivator | ELG1 genotoxic | NPC1 prom act | Rab9 prom act
C/C(=N\NS(=O)(=O)c1ccccc1)c1cccc(NC(=O)c2cccc(Cl)c2)c1 | 24µM | . | . | . | . | .
Cc1ccc(Nc2nnc(SCC(=O)NC(Cc3c[nH]c4ccccc34)C(=O)O)s2)cc1 (configuration not stated) | 19µM | . | . | . | . | .
O=C(O)Cc1sc(Nc2ccc(C(=O)O)cc2)nc1-c1ccccc1 | ? | . | / | / | / | /
COc1ccc(N=CC2=C(O)CC(C)(C)CC2=O)cc1 | 19µM | . | . | ? | . | .
Cn1cc([N+](=O)[O-])c(C(=O)N2CCN(Cc3ccc4c(c3)OCO4)CC2)n1 | . | / | . | . | . | /
COc1cccc(C(=O)N=c2sc3c(C)ccc(OC)c3n2C)c1 | 0.675µM | 2.82µM | . | 0.651µM | 0.708µM | 0.708µM
COc1ccc(/C(N)=N/OC(=O)CCC2CCCC2)cc1 | . | / | . | . | . | .
COc1ccc(OC)c(Nc2nc(-c3cccs3)cs2)c1 | ? | . | ? | ? | . | .
Cc1ccc(CN2CC(C(=O)NCC(=O)Nc3c(C)cccc3C)CC2=O)cc1 (configuration not stated) | . | / | . | . | . | .
O=[N+]([O-])c1cccc(-c2nnc(-c3ccccc3F)o2)c1 | 12µM | / | . | ? | 2.5µM | 2µM
O=C(N/N=C/C(Br)=C/c1ccccc1)c1cccnc1 | 13.5µM | / | ? | ? | . | .
CCc1ccc2nc(Nc3nc(COC)cc(=O)[nH]3)nc(C)c2c1 | . | . | . | . | . | .
CC(C)(Oc1ccc(Cl)cc1)C(=O)Nc1nnc2n1CCS2 | . | / | / | / | / | /
CCc1ccc(C(=O)COC(=O)c2cccc(N3C(=O)c4c(C)nc5ccccc5c4C3=O)c2)cc1 | 1.69µM | . | . | . | ? | .
Cc1ccc(O)c(N=Nc2ccc(S(=O)(=O)N3CCOCC3)cc2)c1 | . | . | . | . | . | .
NC(=O)C1CC(=O)N(c2ccc(OCc3ccc(Cl)cc3)cc2)C1 (configuration not stated) | 8.49µM | / | . | ? | 2.82µM | 2.82µM
Cc1cc(-c2ccc(Cl)cc2)c2cnn(C(C)C)c2n1 | ? | / | . | . | . | .
Cc1cccc(NS(=O)(=O)c2cc(C(=O)OCC(=O)Nc3cc(C)on3)ccc2C)c1 | . | . | . | . | . | .
COc1ccc(-c2ccc(NS(=O)(=O)c3ccc(OC)c(OC)c3)cc2)nn1 | . | / | / | / | / | /
CC(=O)Nc1cccc(/C(C)=N/NC(=S)NC(C)C)c1 | 24µM | . | . | . | . | .
CC(=O)Nc1cccc(/C(C)=N/NC(=O)c2ccc(NS(=O)(=O)c3cccs3)cc2)c1 | ? | / | . | . | . | .
CC(=O)Nc1ccc(/C=C2/Sc3ccccc3C2=O)cc1 | 0.76µM | . | . | ? | . | .
CC(=O)CSc1ccc(-c2nc3ccccc3[nH]2)cn1 | 4.3µM | / | . | ? | 0.56µM | 0.71µM
CCOc1ccc(OCc2ccc(C(=O)OCc3ccccn3)o2)cc1 | ? | 8.9µM | . | . | ? | 0.89µM
Cc1ccc(S(=O)(=O)N2CCOCC2)cc1NC(=O)COC(=O)CNC(=O)c1ccc(Oc2ccccc2)cc1 | 1.9µM | . | . | . | . | .
SMILES | FLuc modulator | SMN2 splice enh | p53 reactivator | ELG1 genotoxic | NPC1 prom act | Rab9 prom act
C=CCNc1ncnc2c1cnn2-c1ccc(Cl)cc1 | 0.85µM | 2.8µM | / | 1.8µM | 0.89µM | 1.1µM
Cc1nc2cc(C(=O)O)ccc2s1 | 17µM | 11µM | ? | ? | 1.4µM | 2.8µM
COc1ccc(Cl)cc1Nc1ncnc2c1nc1n2CCCC1 | . | / | / | / | / | /
O=C(Nc1ccc(F)cc1Cl)C1Cc2ccccc2N1C(=O)c1ccccc1 (configuration not stated) | . | / | / | / | / | /
COc1ccc(/C=C\c2nc(=O)c3ccccc3o2)cc1 | 3.8µM | / | . | ? | ? | ?
O=C(OCC(=O)N1CCOCC1)c1ccccc1Cc1ccccc1 | 9.5µM | 11µM | ? | 13µM | 1.6µM | 3.2µM
O=C(Nc1ccc(Nc2ccccc2)cc1)c1cccc(F)c1 | 13.5µM | / | . | ? | ? | 4.47µM
COCc1cc(=O)[nH]c(Nc2nc3ccc(C)cc3o2)n1 | 16.9µM | . | ? | 23.1µM | . | .

Bioassay records from PubChem.
